Experimental findings from PubChem BioAssay (NCATS) are described below.

Several values for one entry are separate records, joined by “and”; a condition that tells them apart may be missing. Identical values can stand only once. Records with an inconclusive call do not appear. Some structures have more than one record in an assay (separate samples or runs), and their calls can disagree. Activity calls are given as the source filed them. Unless noted, calls follow the shape of the dose curve; as a rule, active = well fitted curve in the direction sought with a large enough effect; inconclusive = small, poorly fitted or top-dose-only effect, or another doubt; inactive = no such curve, though single readings can be large; an effect the other way counts as inactive or inconclusive.

Assay [1] in a line: Identifying Small Molecule Inhibitors of Pancreatic Cancer Stem Cells (SN12C, Spheroid) (AID 1259360). Also: potency is read from the fitted curve at half-maximal effect. Particulars: Potency: SN12C spheroid viability. The procedure, abridged: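 Spheroids grown 14 days in stem cell media on nonadherent hydrogel before screening; cells attached 4 h, then compound exposure 48 h at 37C, 5% CO2. CellTiter-Glo luminescence normalized to DMSO (no inhibition) and no-cell wells (full inhibition).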

Assay [2] can be described thus: Identifying Small Molecule Inhibitors of Pancreatic Cancer Stem Cells (A278, Adherent) (AID 1259361). Also: nearly all actives have a fitted effect of over 35% in size. A digest of the protocol:
(§1)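 Endpoint: ATP-based luminescence, 48 h drug exposure. Bortezomib at 9.2 uM final as full-kill control; DMSO vehicle as negative control; activity normalized between vehicle and cell-free wells.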

A short description of assay [3]: P-glycoprotein substrates identified in KB-8-5-11 adenocarcinoma cell line, qHTS therapeutic library screen (AID 1346987). Also: nearly all actives have a fitted effect of over 65% in size. Also: potency is read from the fitted curve at half-maximal effect. The procedure, abridged: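 P-gp-mediated resistance screen: KB-8-5-11 cells treated 72 h with compounds in dose-response. CellTiter-Glo viability.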
Assay [4] in a line: NS1 protein of Zika virus - qHTS assay to identify small molecule inhibitors in human HEK 293 cells (AID 1347053).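 Also: series mostly up to about 46 µM; plate controls were infected untreated cells for no effect and uninfected cells for full effect; nearly all actives have a fitted effect of over 55% in size.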 A digest of the protocol:
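HEK 293 cells pretreated with compound for 1 h, then infected with ZIKV MR766 (MOI 0.5) for 24 h at 37 C. NS1 detected by TR-FRET with two anti-NS1 antibodies; normalized to uninfected (0%) and infected (100%) wells.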
A general note: qHTS replaces the single test concentration by a dilution series.

The nature of assay [5]: qHTS of pediatric cancer cell lines to identify multiple opportunities for drug repurposing: Primary screen for TC32 cells (AID 1347089). Also: % is scaled to controls: 0 for no effect and ±100 for the full control effect; nearly all actives have a fitted effect of over 60% in size. The procedure, abridged: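 A viability screen of TC32 cells was run over 48 h, with primary MIPE doses spanning 0.78 nM–46 µM and NPC doses 0.59 nM–46 µM. ATP luminescence (CellTiter-Glo) served as the read-out.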
The nature of assay [6]: Identifying Small Molecule Inhibitors of Pancreatic Cancer Stem Cells (SN12C, Adherent) (AID 1259358).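 Also: cell survival measured after 48 h of compound exposure.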 Also: potency is read from the fitted curve at half-maximal effect. The procedure, abridged:
as §1

A short description of assay [7]: Identifying Small Molecule Inhibitors of Pancreatic Cancer Stem Cells (Panc1, Adherent) (AID 1259362).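 Also: compound exposure lasted 48 h before the viability read; plate controls were DMSO-treated cells for no effect and cell-free media wells for full effect.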 The note with it: Potency: viability. A digest of the protocol:
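Pre-formed 14-day tumor spheroids or adherent cells dosed and incubated 48 h, 37C, 5% CO2. Viability assessed by CellTiter-Glo.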

Assay [8] is described as follows: Natriuretic polypeptide receptor (hNpr1) antagonism - Pilot counterscreen GloSensor control cell line (AID 1347045; calls by dose curve; also: series mostly up to about 38 µM; % is scaled to controls: 0 for no effect and ±100 for the full control effect). The procedure, abridged: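 This counterscreen uses HEK293 cells expressing the GIP/pGS-40F cGMP biosensor. Compound-treated cells are challenged with 50 uM sodium nitroprusside, and the luciferase signal is compared before and after stimulation.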

Assay [9] concerns the target Atrial natriuretic peptide receptor 1 (Homo sapiens) (UniProt P16066). The assay can be described thus: Natriuretic polypeptide receptor (hNpr1) antagonism - Pilot screen (AID 1347049; calls by dose curve;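 also: agonist-evoked cGMP luminescence read 20 min after hNppA addition; series mostly up to about 58 µM; % is scaled to controls: 0 for no effect and ±100 for the full control effect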). The procedure, abridged: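 HEK293 cells expressing hNpr1 and GloSensor cGMP luciferase, 1500/well, loaded with 2% GloSensor reagent 2 h, compound 30 min at room temperature; luminescence read before and 20 min after 0.1 nM hNppA stimulation.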

The target in assay [10] is Atrial natriuretic peptide receptor 2 (Homo sapiens) (UniProt P20594). The assay can be described thus: Natriuretic polypeptide receptor (hNpr2) antagonism - Pilot subtype selectivity assay (AID 1347050; calls by dose curve; also: % is scaled to controls: 0 for no effect and ±100 for the full control effect). The procedure, abridged:
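HEK293 cells expressing hNpr2 and a GloSensor cGMP luciferase sensor, 1500/well, preloaded 2 h with 2% GloSensor reagent, compound 30 min, then 1 nM hNppC for 20 min. Antagonism from luminescence after versus baseline pre-read; LOPAC in 1:5 titrations.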

For assay [11], the target named is Parathyroid hormone/parathyroid hormone-related peptide receptor (Homo sapiens) (UniProt Q03431). The assay can be described thus: qHTS for PTHR1 Agonists: Optimization Screen against the NCGC LOPAC library (AID 1347079).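 Also: GloSensor cAMP luminescence in HEK-293 GP2 cells expressing human PTHR1 with IBMX; 0% is about no effect.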 The procedure, abridged:
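Compounds were tested across a qHTS titration. PTHR1-expressing GP2 cells report cAMP rises via GloSensor luminescence after 1 hr compound exposure at 37C with IBMX present.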

Assay [12] in a line: Identifying Small Molecule Inhibitors of Pancreatic Cancer Stem Cells (Panc1, Spheroid) (AID 1259359).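 Also: potency is read from the fitted curve at half-maximal effect; compound exposure lasted 48 h before reading.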 A digest of the protocol: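 After a 4 h attachment period, compounds were pinned into wells and cultures held 48 h under standard incubator conditions. Viability was then measured as CellTiter-Glo luminescence following 10 min at room temperature.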
The target of assay [13] is T1, Tyrosine-protein phosphatase non-receptor type substrate 1 (Homo sapiens) + Leukocyte surface antigen CD47 (Homo sapiens) (UniProt P78324+Q08722). The assay can be described thus: CD47-SIRPalpha protein protein interaction - HTRF assay qHTS validation (AID 1347058; active = well fitted curve in the direction sought with a large enough effect in the signal ratio, not every such curve was filed as active; the % refers to the signal ratio;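 also: recombinant soluble extracellular CD47 with His tag and biotinylated SIRPalpha domains; series mostly up to about 38 µM; 0% is about no effect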). The procedure, abridged:
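TR-FRET read (Ch1/Ch2 ratio) of soluble extracellular CD47 and Avi-biotinylated SIRPalpha domains in PBS pH 7.4 with 0.05% IGEPAL; 7-point compound titration. Sequential 30 min room-temperature steps; non-biotinylated SIRPalpha as control inhibitor.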
On the technique in general: TR-FRET usually uses a lanthanide donor and a delayed reading to cut background.

Assay [14] addresses T1, Tyrosine-protein phosphatase non-receptor type substrate 1 (Homo sapiens) + Leukocyte surface antigen CD47 (Homo sapiens). Description: CD47-SIRPalpha protein protein interaction - Alpha assay qHTS validation (AID 1347059).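 Also: bead proximity luminescence from CD47 binding SIRPalpha after compound preincubation with SIRPalpha; % is scaled to controls: 0 for no effect and ±100 for the full control effect.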 A digest of the protocol:
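Biotinylated Avi-tagged SIRPalpha (25 nM) preincubated 30 min with compound, then His-tagged CD47 (12.5 nM) added 30 min; AlphaScreen with Ni-NTA acceptor and streptavidin donor beads. PBS pH 7.4, 0.05% IGEPAL, room temperature; 7-point titrations.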

T1 sequence (P78324 whole entry, looked up, the tested form may be a part): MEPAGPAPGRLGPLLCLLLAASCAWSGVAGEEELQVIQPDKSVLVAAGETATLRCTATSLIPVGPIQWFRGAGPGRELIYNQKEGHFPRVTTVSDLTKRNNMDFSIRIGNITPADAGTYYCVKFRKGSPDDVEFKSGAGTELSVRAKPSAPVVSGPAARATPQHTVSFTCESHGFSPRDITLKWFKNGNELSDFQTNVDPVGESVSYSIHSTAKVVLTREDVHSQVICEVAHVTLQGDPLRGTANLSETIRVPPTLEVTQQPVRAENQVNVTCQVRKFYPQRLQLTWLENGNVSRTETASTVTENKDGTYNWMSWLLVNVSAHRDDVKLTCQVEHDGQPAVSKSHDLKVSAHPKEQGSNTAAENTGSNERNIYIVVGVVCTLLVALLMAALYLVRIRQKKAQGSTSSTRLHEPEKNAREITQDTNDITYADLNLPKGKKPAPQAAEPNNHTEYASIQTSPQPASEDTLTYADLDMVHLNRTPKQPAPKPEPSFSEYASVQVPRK
T1 sequence (Q08722 whole entry, looked up, the tested form may be a part): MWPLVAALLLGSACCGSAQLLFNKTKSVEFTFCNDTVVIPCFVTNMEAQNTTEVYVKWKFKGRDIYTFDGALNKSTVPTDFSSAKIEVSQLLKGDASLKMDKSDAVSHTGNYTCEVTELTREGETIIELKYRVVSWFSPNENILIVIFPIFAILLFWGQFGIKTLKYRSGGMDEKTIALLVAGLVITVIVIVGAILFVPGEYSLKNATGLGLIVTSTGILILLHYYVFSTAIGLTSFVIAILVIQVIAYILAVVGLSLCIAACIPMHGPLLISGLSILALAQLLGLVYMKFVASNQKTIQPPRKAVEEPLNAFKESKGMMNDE
Parathyroid hormone/parathyroid hormone-related peptide receptor (Homo sapiens), sequence (Q03431 whole entry, looked up): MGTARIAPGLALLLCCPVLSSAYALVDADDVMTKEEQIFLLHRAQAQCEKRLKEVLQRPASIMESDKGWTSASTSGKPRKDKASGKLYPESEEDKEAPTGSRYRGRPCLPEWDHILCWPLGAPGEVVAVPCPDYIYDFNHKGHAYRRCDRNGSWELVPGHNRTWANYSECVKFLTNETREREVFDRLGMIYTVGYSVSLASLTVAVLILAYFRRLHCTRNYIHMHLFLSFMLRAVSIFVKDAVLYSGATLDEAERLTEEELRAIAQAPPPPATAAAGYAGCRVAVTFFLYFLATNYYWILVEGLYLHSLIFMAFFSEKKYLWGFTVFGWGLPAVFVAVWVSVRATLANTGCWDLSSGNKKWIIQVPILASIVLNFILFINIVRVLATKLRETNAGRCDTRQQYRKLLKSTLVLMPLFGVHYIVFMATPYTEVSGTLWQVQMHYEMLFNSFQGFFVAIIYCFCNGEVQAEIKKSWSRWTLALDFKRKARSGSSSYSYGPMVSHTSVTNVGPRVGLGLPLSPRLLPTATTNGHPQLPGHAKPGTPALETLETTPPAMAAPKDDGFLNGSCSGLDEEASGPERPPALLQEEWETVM
Atrial natriuretic peptide receptor 1 (Homo sapiens), sequence (P16066 whole entry, looked up): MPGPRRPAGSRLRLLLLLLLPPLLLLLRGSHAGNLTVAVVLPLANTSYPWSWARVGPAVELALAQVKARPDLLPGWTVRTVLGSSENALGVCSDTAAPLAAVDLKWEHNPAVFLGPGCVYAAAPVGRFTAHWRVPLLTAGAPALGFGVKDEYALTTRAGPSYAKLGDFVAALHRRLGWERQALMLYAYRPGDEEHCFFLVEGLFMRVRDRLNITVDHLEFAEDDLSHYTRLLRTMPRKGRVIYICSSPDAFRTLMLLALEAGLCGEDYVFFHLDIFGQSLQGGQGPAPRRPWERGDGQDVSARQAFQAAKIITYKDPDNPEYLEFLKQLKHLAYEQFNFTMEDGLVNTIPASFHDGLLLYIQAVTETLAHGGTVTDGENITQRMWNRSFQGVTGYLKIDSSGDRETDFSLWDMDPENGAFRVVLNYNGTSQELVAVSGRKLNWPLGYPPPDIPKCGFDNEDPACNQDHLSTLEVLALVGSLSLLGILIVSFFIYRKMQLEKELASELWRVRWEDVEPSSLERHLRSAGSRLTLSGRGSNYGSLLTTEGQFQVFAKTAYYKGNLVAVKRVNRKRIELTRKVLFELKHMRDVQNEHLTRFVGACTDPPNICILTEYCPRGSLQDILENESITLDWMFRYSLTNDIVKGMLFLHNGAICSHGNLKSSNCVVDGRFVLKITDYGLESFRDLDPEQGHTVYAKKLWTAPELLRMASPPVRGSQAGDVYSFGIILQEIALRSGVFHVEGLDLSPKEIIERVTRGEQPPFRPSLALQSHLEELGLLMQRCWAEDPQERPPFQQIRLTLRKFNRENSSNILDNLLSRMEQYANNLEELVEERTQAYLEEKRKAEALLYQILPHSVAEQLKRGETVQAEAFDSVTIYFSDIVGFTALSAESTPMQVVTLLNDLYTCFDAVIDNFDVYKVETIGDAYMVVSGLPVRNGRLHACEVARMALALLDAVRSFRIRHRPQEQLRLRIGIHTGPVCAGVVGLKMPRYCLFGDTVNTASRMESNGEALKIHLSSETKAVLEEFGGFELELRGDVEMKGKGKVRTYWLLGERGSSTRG
Atrial natriuretic peptide receptor 2 (Homo sapiens), sequence (P20594 whole entry, looked up): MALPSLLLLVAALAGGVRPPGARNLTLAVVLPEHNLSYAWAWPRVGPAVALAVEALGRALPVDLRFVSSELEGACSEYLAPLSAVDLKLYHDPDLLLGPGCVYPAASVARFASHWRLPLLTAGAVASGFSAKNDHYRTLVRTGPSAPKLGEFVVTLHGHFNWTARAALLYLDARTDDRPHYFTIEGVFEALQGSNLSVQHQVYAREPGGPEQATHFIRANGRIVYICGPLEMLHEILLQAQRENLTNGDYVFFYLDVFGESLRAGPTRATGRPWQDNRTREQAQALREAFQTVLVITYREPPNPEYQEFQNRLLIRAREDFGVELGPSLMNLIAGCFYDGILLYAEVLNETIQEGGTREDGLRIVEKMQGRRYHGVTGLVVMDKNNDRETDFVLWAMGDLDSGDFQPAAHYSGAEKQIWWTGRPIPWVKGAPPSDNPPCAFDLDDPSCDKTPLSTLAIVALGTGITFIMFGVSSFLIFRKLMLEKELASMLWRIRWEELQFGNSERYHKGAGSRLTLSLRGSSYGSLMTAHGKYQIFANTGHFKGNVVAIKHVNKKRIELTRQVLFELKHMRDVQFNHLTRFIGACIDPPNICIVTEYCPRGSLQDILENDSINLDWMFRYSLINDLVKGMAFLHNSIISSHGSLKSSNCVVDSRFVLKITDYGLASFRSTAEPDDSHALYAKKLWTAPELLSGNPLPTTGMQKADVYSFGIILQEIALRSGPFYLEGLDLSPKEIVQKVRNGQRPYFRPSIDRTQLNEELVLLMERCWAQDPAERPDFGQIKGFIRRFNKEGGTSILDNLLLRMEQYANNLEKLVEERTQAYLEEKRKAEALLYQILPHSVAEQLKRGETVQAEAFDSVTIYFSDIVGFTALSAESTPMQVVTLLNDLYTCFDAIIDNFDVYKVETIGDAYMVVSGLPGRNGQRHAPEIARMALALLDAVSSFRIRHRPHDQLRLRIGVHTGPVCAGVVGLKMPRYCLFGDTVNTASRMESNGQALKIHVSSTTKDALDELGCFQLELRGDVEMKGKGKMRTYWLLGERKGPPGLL

In the case of `Cc1cc(C=c2sc3nc4ccccc4n3c2=O)c(C)n1-c1ccccc1`, the Potency entry in [1], in assay [3], in [4] and in assay [5] was “inactive” in each case. Besides, the IC50 (viability decrease) entry in [2] was “inactive”.
With `CNC(=O)c1ccccc1Sc1ccc2c(/C=C/c3ccccn3)n[nH]c2c1`, the Potency in [3] is 18.4 µM (active) and 7.31 µM (active).
For `CN([C@@H](Cc1ccc(OS(=O)(=O)c2cccc3cnccc23)cc1)C(=O)N1CCN(c2ccccc2)CC1)S(=O)(=O)c1cccc2cnccc12`, the Potency entry in assay [6] and in assay [1] was “inactive” each time. In assay [3], the activity change, negative = cytotoxicity was -4.44% [at 5.11 µM] (inactive).
For the compound `NC(=O)C1CCCc2c1[nH]c1ccc(Cl)cc21` (centres undefined), the Potency entry in [1], in assay [3], in assay [4] and in [5] was “inactive” throughout.
As for `CN(C(=O)c1ccc(F)cc1C(F)(F)F)C1CCN(c2nnc(-c3ccnn3C)c3ccccc23)CC1`, the Potency entry in assay [6], in [1], in [3], in assay [4] and in assay [5] was “inactive” each time.
In the case of `CC[C@@H](C)[C@H](NC(=O)[C@H](CC1CCCCC1)NC(=O)c1ccno1)C(=O)N1CCC2(CCc3ccccc32)CC1`, the Potency in assay [1] was 11.8 µM (active). The Potency result in assay [3] and in assay [4] was “inactive” throughout.
Regarding `Cc1cc(-c2nnc3n2CCCCC3)c(C)n1-c1ccc(F)cc1`, the Potency entry in [1] was “inactive”.
For `C[C@]12CC[C@H](O)CC1=CC[C@@H]1[C@H]2CC[C@]2(C)C(c3cccnc3)=CC[C@H]12`, the Potency entry in [1], in assay [3], in assay [4] and in [5] was “inactive” throughout. In [2], the IC50 (viability decrease) result was “inactive”.
In the case of `O=C(NOC[C@H](O)CO)c1ccc(F)c(F)c1Nc1ccc(I)cc1F`, the Potency in assay [6] was 9.35 µM (active); in assay [1], 0.0053 µM (active). For the same compound, the Potency result in assay [3] and in [4] was “inactive” in each case.
In the case of `CCCn1c(=O)c2[nH]c(C34CC5CC3C[C@@H](C5)C4)nc2n(CCC)c1=O`, the Potency entry in assay [6], in assay [1], in assay [3] and in assay [4] was “inactive” each time.
As to `Cc1ccc(NC(=O)c2cccc(C(C)(C)C#N)c2)cc1Nc1ccc2ncn(C)c(=O)c2c1`, in assay [3], the Potency is 16.6 µM (active). In addition, the Potency entry in [4] is “inactive”.
Regarding `COc1nc(-c2ccc3c(c2)OCO3)n(-c2ccc(NC(=O)CSc3ccccc3)cc2)n1`, the Potency result in assay [1], in [3], in assay [4] and in [5] was “inactive” each time.
As for `CNC(=O)c1ccc(C)c(-n2c(C)cc(OCc3ccc(F)cc3F)c(Br)c2=O)c1`, in [1], the Potency was 4.69 µM (active). Besides, the Potency entry in assay [3], in assay [4] and in assay [5] was “inactive” each time.
`Cc1cc(-c2ccc(CC(=O)Nc3ccc(-c4cccnc4)cc3)cc2)ccn1`: the Potency entry in [6], in [1] and in [5] was “inactive” in each case.
With `O=C(Nc1ccc(F)c(C(F)(F)F)c1)Nc1nnc(-c2ccncc2)s1`, the Potency entry in assay [3], in assay [4] and in assay [5] was “inactive” in each case.
In the case of `Cc1cnc(Nc2ccc(OCCN3CCCC3)cc2)nc1Nc1cccc(S(=O)(=O)NC(C)(C)C)c1`, the Potency entry in assay [1], in [3] and in [4] was “inactive” throughout.
In the case of `OCCC#Cc1nc(-c2ccc(F)cc2)c(-c2ccncc2)n1CCCc1ccccc1`, the Potency in [1] is 20.9 µM (active). Besides, the Potency entry in assay [4] and in assay [5] was “inactive” each time.
`COc1cc2c(cc1OC)CN(CCc1ccc(NC(=O)c3cccc4c(=O)c5cccc(OC)c5[nH]c34)cc1)CC2`: the Potency result in [6], in [1], in assay [7], in assay [3] and in assay [4] was “inactive” each time.
Take `Nc1ncnc2nc(-c3ccc(N4CCOCC4)nc3)cc(-c3cccc(Br)c3)c12`: the Potency result in [6], in assay [3], in assay [10], in assay [4] and in assay [5] was “inactive” each time. For the same compound, the IC50 (viability decrease) in assay [2] is 26.4 µM (active). Further, the compound was classed as inactive in assay [8], in assay [9] and in assay [11].
Consider `CN(C)C(=O)c1ccc(S(=O)(=O)c2ccc(NC(=O)[C@@](C)(O)C(F)(F)F)c(Cl)c2)cc1`, for which the Potency result in [6], in assay [4] and in assay [5] was “inactive” throughout.
Turning to `CO[C@@H]1[C@H](N(C)C(=O)c2ccccc2)C[C@H]2O[C@]1(C)n1c3ccccc3c3c4c(c5c6ccccc6n2c5c31)C(=O)NC4`, the Potency in [3] is 1.48 µM (active) and 1.3 µM (active).
For `c1ccc(-c2nn3c(c2-c2ccnc4cc(OCCN5CCOCC5)ccc24)CCC3)nc1`, the Potency result in [6], in assay [4] and in assay [5] was “inactive” each time.
As to `Cc1ccnc(NS(=O)(=O)c2ccc(NC(=O)Nc3ccc(S(=O)(=O)Nc4nccc(C)n4)cc3)cc2)n1`, the Potency in assay [1] was 18.7 µM (active); in [3], 14.8 µM (active) and inactive. Moreover, the Potency result in assay [4] and in [5] was “inactive” in each case.
Take `CC1(C)Cc2c(-c3ccccc3)c(-c3ccc(Cl)cc3)c(CC(=O)O)n2C1`: the Potency entry in [6], in assay [1] and in assay [5] was “inactive” throughout.
For `C[C@@H]1CN(Cc2ccc(F)cc2)[C@@H](C)CN1C(=O)c1cc2c(C(=O)C(=O)N(C)C)cn(C)c2cc1Cl`, the Potency in [1] was 16.6 µM (active). In addition, the Potency entry in assay [3], in assay [4] and in assay [5] was “inactive” each time.
On to `CC(C)c1onc(-c2c(Cl)cccc2Cl)c1COc1ccc(/C=C/c2cccc(C(=O)O)c2)c(Cl)c1`, for which the Potency in [12] was 18.7 µM (active).
Take `COc1cc(Oc2ccnc3cc(OC)c(OC)cc23)ccc1NC(=O)NC(C)c1nccs1` (centres undefined): the Potency result in assay [3], in assay [4] and in assay [5] was “inactive” each time.
On to `CCN(CC)CCCC(C)Nc1nc(C)cc(Nc2ccc3nc(C)cc(N)c3c2)n1` (centres undefined), for which the Potency result in assay [6], in assay [1], in [3], in assay [4] and in assay [5] was “inactive” throughout.
For `CCC(C)N(C)C(=O)c1cc2ccccc2c(-c2ccccc2Cl)n1` (centres undefined), the Potency entry in assay [1], in assay [10], in [4] and in assay [5] was “inactive” throughout. In addition, the IC50 (viability decrease) result in assay [2] is “inactive”. The compound was classed as inactive in assay [8], in [9], in assay [13], in assay [14] and in assay [11].
Regarding `CC(C)(N)C(=O)N[C@H](COCc1ccccc1)C(=O)N1CCC2(CC1)CN(S(C)(=O)=O)c1ccccc12`, the Potency result in [1], in [3] and in assay [5] was “inactive” each time.
For the compound `C/C(=C\C(=O)Nc1ccccc1C(=O)O)c1ccc2ccccc2c1`, the Potency result in assay [1], in [7] and in assay [3] was “inactive” each time.
Consider `NC(=O)c1ccc(-c2nc(-c3ccc4c(c3)OCCO4)c(-c3ccccn3)[nH]2)cc1`, for which the Potency entry in assay [3] and in assay [4] was “inactive” throughout.
Turning to `N#CC[C@H](C1CCCC1)n1cc(-c2ncnc3[nH]ccc23)cn1`, the Potency entry in [1] and in [4] was “inactive” throughout. The Potency in assay [3] is 26.4 µM (active).
For the compound `Cc1ccccc1C(C(=O)NC1CCCC1)N(C(=O)Cn1cnc2ccccc21)c1cccc(F)c1` (centres undefined), the Potency result in [6], in assay [1] and in assay [5] was “inactive” in each case.
Turning to `Cc1ccc2c(c1)C(=O)[C@@]1(O)CCN(c3ccccc3)C1=N2`, the Potency result in [6] and in assay [1] was “inactive” each time. Further, the IC50 (viability decrease) result in [2] was “inactive”.
For `COc1c(Cl)cc2c([nH]c3cnccc32)c1NC(=O)c1cccnc1C`, the Potency entry in assay [6], in assay [3] and in [4] was “inactive” in each case.
Turning to `CCOC(=O)C1=C[C@@]2(CC)CCCN3CCc4c(n1c1ccccc41)[C@H]32`, the Potency result in [1] was “inactive”.
